Only some compounds are listed: those with a hit (about 11% of all), similar ones and a draw of the others.
HPGD block: qHTS Assay for Inhibitors of HPGD (15-Hydroxyprostaglandin Dehydrogenase); 150,000 compounds, 4.3% hits; purified HPGD, NADH fluorescence kinetic, PGE2 substrate; AID 894, 2007; Potency, µM, without a hit: at the highest dose activity change, negative = inhibition, most hits filed as inhibitors; note: potency is the fitted concentration of half-maximal effect
Target sequence (P15428 whole entry, looked up): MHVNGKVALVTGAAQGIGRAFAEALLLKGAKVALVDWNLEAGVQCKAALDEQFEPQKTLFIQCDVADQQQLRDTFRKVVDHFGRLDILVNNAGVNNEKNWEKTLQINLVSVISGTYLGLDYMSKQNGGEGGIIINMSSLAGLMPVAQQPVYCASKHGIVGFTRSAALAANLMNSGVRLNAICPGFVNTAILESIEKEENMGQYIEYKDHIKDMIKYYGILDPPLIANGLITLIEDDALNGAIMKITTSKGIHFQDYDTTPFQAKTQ
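NADH formation kinetics: reaction with 30 uM PGE2 and 1 mM NAD+ (final), 20 nM enzyme, Tris-HCl pH 8 with Tween 20, after 15 min compound preincubation at room temperature. Fluorescence change, last versus first of five reads.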
IMPase Li cell: qHTS Assay for Identifying the Cell-Membrane Permeable IMPase Inhibitors: Potentiation with Lithium; CHO-M1 cells, IP1 TR-FRET (IP-One), carbachol + lithium; Potency, µM (series often up to 59.4 µM), without a hit: at the top dose activity, negative = IMPase inhibition, usual class: inhibitors; 210,000 compounds, 0.35% hits; AID 1457, 2008; active = well fitted inhibition curve with a large enough effect; inconclusive = small, poorly fitted or top-dose-only effect; inactive = no such curve, though single readings can be large or run the other way;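 note: IP1 builds up when IMPase is blocked and the TR-FRET signal falls; potency is the fitted concentration of half-maximal effect; plate controls were basal vehicle for no effect and high inhibitor control for full effect; nearly all actives have a fitted effect of over 50% in size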
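Readout is a homogeneous TR-FRET IP1 immunoassay (Ex 320, Em 665 and 620), where raised cytosolic IP1 lowers signal. Cells were CHO-M1 treated 30 min at 37C with test compounds plus a little lithium; AC50 values came from Hill-equation fitting.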
IMPase inh: qHTS Assay for Identifying the Cell-Membrane Permeable IMPase Inhibitors | Inositol monophosphatase 1 (Rattus norvegicus), P97697 | CHO-M1 cells, IP1 accumulation, HTRF TR-FRET ratio | inhibition (IP1 accumulation), % at 46.1 µM | 120,000 tested, under 10 active; active = well fitted curve in the direction sought with a large enough effect in the signal ratio, not every such curve was filed as active; inconclusive = small, poorly fitted or top-dose-only effect, or a change in a side signal; inactive = no such curve, though single readings can be large or run the other way; the % refers to the signal ratio;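 note: cells stimulated with carbachol in lithium chloride buffer; plate controls were DMSO basal wells for no effect and reference inhibitor wells for full effect; higher means more IMPase inhibition seen as more IP1 and lower FRET ratio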
Target sequence (P97697 whole entry, looked up): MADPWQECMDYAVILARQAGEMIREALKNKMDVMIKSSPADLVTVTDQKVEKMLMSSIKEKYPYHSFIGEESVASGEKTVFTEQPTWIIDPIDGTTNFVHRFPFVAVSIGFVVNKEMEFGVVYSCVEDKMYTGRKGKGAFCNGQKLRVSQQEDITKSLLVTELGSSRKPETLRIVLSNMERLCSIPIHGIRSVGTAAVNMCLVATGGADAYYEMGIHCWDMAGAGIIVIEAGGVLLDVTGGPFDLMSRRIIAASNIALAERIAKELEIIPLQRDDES
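CHO-M1 cells (CHO stably expressing M1 receptor), compound up to 46 uM final, stimulated with carbachol (50 uM as added) in buffer with 50mM LiCl, pH 7.4, 30 min at 37C. Cytosolic IP1 read by TR-FRET; AC50 from Hill fits.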
ALDH1A1 inh: qHTS Assay for Inhibitors of Aldehyde Dehydrogenase 1 (ALDH1A1); Purified ALDH1A1, NADH fluorescence, propionaldehyde substrate; Potency, µM (doses to about 75.3 µM), inactives show at the top dose activity, negative = inhibition, most hits filed as inhibitors; 220,000 compounds, 7.3% hits;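 note: potency is the fitted concentration of half-maximal effect; plate controls were no enzyme wells and a reference inhibitor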
PNC inhibitor: High Content Assay for Compounds that inhibit the Assembly of the Perinucleolar Compartment; AID 2417, 2010; activity change (PNC), negative = inhibition, % at 10 µM; 140,000 compounds, 3.1% hits; PC3M PTB-GFP, PNC prevalence imaging, 16 h; hits give low values;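 active = readout at or below -70, meaning at least 70% loss of cells showing the perinucleolar compartment, a nuclear body marking cancer cells; inconclusive = readout between -30 and a set limit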;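 note: plate controls were DMSO wells for no effect and camptothecin positive control wells for full effect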
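Read-out is percentage of cells bearing a perinucleolar compartment, from automated 20x imaging of fixed, Hoechst-stained PC3M PTB-GFP cells. Cells were seeded 4 h, then exposed 16 h to compound (23 nl of library stock) in duplicate plates.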
The depositor's hits bear a star; ? = inconclusive; nt = not tested or not shown; [ ] = remark or other dose. Unless noted, calls come from the whole dose curve; as a rule, active = well fitted inhibition curve with a large enough effect (not every such curve was filed as active); inconclusive = small, poorly fitted or top-dose-only effect, or another doubt; inactive = no such curve, though single readings can be large or run the other way. Unless noted, % is set by controls: 0 for no effect and ±100 for the full control effect.

SMILES | HPGD block | IMPase Li cell | IMPase inh | ALDH1A1 inh | PNC inhibitor
CCCN1CCC(NC(=O)Nc2ccc([N+](=O)[O-])cc2)CC1 | nt | 0.4% | nt | 10.2% | nt
CN(C)S(=O)(=O)c1ccc2c(c1)nc(CCC(=O)Nc1ccc3c(c1)OCO3)n2C | -15.6% | -1.0% | nt | 5.01µM* | 29.2
O=C(CC1S/C(=N\S(=O)(=O)c2ccccc2)N(c2ccccc2)C1=O)Nc1ccc(F)cc1 (centres undefined) | -9.2% | 2.2% | nt | 25.1µM* | 54.3
CN1/C(=C/C2CC(=O)N(c3ccc([N+](=O)[O-])cc3)C2=O)C(C)(C)c2ccccc21 (centres undefined) | -19.6% | 38.3%[38.3 µM] | 3.9 | 11.2µM* | ?
CCOC(=O)C1CCN(c2ncnc3c2nnn3Cc2ccccc2Cl)CC1 | nt | 22.4% | nt | ? | nt
O=C(N/N=C/c1ccc[nH]1)c1ccc(Cl)cc1 | -15.8% | -3.4% | nt | -3.5% | 11.7
O=C(CNCc1cccs1)Nc1ccc(N2CCCCCC2)cc1 | nt | 6.8% | nt | 22.4µM* | nt
CCN1C(=O)/C(=C\C=C2/C=CC=CN2CC)SC1=S | -3.7% | 36.1% | nt | 25.1µM* | ?
Cc1nc2ccccc2c(=O)n1/N=C/c1ccc([N+](=O)[O-])o1 | nt | nt | nt | 18.9µM* | nt
S=c1[nH]nc(-c2ccccn2)n1/N=C/c1ccccc1 | ? | -2.2% | nt | -14.7% | ?
COc1ccc(-c2cc(N)n(S(=O)(=O)c3ccc(F)cc3)n2)cc1OC | -15.4% | 17.7%[38.3 µM] | -1.1 | ? | 5.9
CC(SC#N)C(=O)C12CC3CC(CC(C3)C1)C2 (centres undefined) | nt | 4.9% | nt | 8.91µM* | nt
COc1cccc2cc(C(=O)OC3CCN(C)CC3)c(=O)oc12 | -4.4% | 0.9% | -2.7 | -5.2% | -27.0
Cc1nccn1-c1ccc(C=O)cc1 | nt | 1.4% | nt | 20µM* | nt
CCn1c(SCC(=O)O)nnc1-c1ccccc1OC | nt | 26.7% | nt | ? | nt
COc1ccc(/C=N/NC(=O)c2cccnc2)cc1CSc1nc2ccccc2s1 | -20.6% | 19.2% | 8.9 | ? | 33.1
O=C(Nc1ccccc1Cl)c1cccc(COc2cc(Cl)ccc2Cl)c1 | ? | 31.8%[38.3 µM] | -12.3 | 2.9% | 17.1
Nc1nc(=O)c2[nH]cnc2n1O | -7.7% | -13.6% | nt | 0.8%[13.5 µM] | nt
CC1(C)CC(C(CCN(Cc2ccccc2)C(=O)c2ccco2)c2ccc(F)cc2)CCO1 (centres undefined) | -6.8% | 18.7% | nt | ? | 2.3
c1ccc(COn2c(-c3ccccc3)nc3c2CCc2nonc2-3)cc1 | nt | nt | 9.6 | 8.91µM* | -20.6
CC1(O)CC(=O)N(c2ccccc2)O1 (centres undefined) | -10.2% | -14.0%[38.3 µM] | 2.4 | 22.4µM* | -13.1
O=C(Nc1ccc(S(=O)(=O)N2CCc3ccccc3C2)cc1)C1CCCO1 (centres undefined) | -20.7% | -12.4%[38.3 µM] | 21.5 | -3.6% | -17.6
O=C(Oc1ccc(Nc2ncnc3ccccc23)cc1)c1cccnc1 | nt | 1.6% | nt | 3.6% | nt
CNCCCOc1cc(C)cc(C)c1C | nt | 6.3% | nt | ? | nt
COc1ccc(N/C=C/C(=O)C(C)(C)C)cc1 | nt | 6.0% | nt | 2.3% | nt
SMILES | HPGD block | IMPase Li cell | IMPase inh | ALDH1A1 inh | PNC inhibitor
COC(=O)c1nnn(CC(=O)NC(=O)Nc2cccc(C)c2C)c1C(=O)OC | -7.3% | -1.7% | nt | 4.0% | -113.4*
CCOC(=O)C1(CC2CCCCO2)CCN(S(=O)(=O)c2ccc(OC)cc2)CC1 (centres undefined) | nt | -1.1% | nt | -8.6% | nt
O=c1[nH]c2ccc(Cl)cc2c(-c2ccccc2)c1SC(=S)N1CCCCC1 | ? | 27.8%[38.3 µM] | 2.9 | 25.1µM* | 45.6
COC(=O)[C@@H]1CCCN1Cc1nc(Cc2ccc(OC)c(OC)c2)no1 | nt | 0.8% | nt | 0.891µM* | nt
CCCOc1cccc(C2c3c(oc4cc(C)c(C)cc4c3=O)C(=O)N2CCCN2CCOCC2)c1 (centres undefined) | nt | nt | -3.7 | nt | nt
COc1ccc(CCNC(=O)CC2SC(=NCCC(C)C)NC2=O)cc1OC (centres undefined) | -2.3% | 1.3% | 0.8 | ? | ?
Cc1ccc(CNC(=O)C2CCC(CNc3c(N4CCOCC4)c(=O)c3=O)CC2)cc1 (centres undefined) | ? | 6.9%[38.3 µM] | 0.9 | 2.0% | -21.6
O=C(Oc1ccccc1)N1CCC2(CC1)CCN(c1ccccc1)CC2 | -6.2% | 20.9% | nt | ? | nt
COC(=O)CSc1nc2ccc(NC(=O)CSc3nnnn3Cc3ccccc3)cc2s1 | ? | 20.7%[38.3 µM] | -7.3 | 4.47µM* | ?
COc1ccc(S(=O)(=O)n2nc(-c3ccc(Cl)cc3)cc2N)cc1OC | -18.6% | 9.6%[38.3 µM] | -0.5 | 89.1µM* | -7.3
Cc1ccc[n+](CC(=O)Nc2nc3ccccc3s2)c1 | nt | 23.6% | nt | 14.1µM* | nt
CC1CCN(c2nc3ccc(C(=O)N4CCN(Cc5ccccc5)CC4)cc3s2)CC1 | 14.1µM* | 4.2%[38.3 µM] | 2.8 | 20µM* | ?
Fc1ccc(-c2n[nH]c(=S)n2/N=C/c2c[nH]c3ccccc23)cc1 | 2.82µM* | 3.4% | 1.5 | ? | 28.9
CN(C)/N=C/c1cc([N+](=O)[O-])ccc1O | nt | 7.3% | nt | -0.7% | nt
CCOC(=O)c1cc(-c2ccco2)nn1-c1ccc(C)cc1 | nt | 12.6% | nt | 14.1µM* | nt
COCC(=O)N1CCC2(CC1)CCN(c1ncccn1)CC2 | -10.9% | 5.6% | nt | -5.8% | nt
COc1ccc2ccc3c(c2c1)N=C[C@]1(O3)N(C)c2ccccc2C1(C)C | 31.6µM* | 21.4%[38.3 µM] | 16.5 | ? | 100.1
Cc1cc(=O)[nH]c2cc3oc4ccccc4c3cc12 | -20.8% | -2.0% | nt | -2.3%[13.5 µM] | nt
CCCCNC(=O)c1ccc2c(c1)ncn2C1CCCC1 | 8.91µM* | 26.3%[38.3 µM] | -4.6 | -4.9% | 0.5
Cc1cc(C)n(C(=O)CNc2ccc(C)c(C)c2)n1 | -2.0% | 9.9% | ? | 25.1µM* | ?
COc1ccc(-c2nnc(SCC(=O)NCc3ccco3)n2C)cc1 | -14.6% | 22.3%[38.3 µM] | -1.8 | ? | -12.0
Cc1csc(NC(=O)c2nc3nc(C)cc(C)n3n2)n1 | -15.9% | -11.5%[38.3 µM] | -3.5 | -4.2% | -95.4*
CCOC(=O)C1=NOC2C(=O)N(c3ccc(Cl)cc3Cl)C(=O)C12 (centres undefined) | nt | -3.3% | nt | 0.708µM* | nt
c1cc2c(cc1Nc1nc(-c3ccc4c(c3)OCO4)cs1)OCCO2 | -17.1% | 12.0%[38.3 µM] | -16.2 | 17.8µM* | ?
O=C(c1ccccc1F)N1CCN(c2ccc([N+](=O)[O-])c(N3CCOCC3)c2)CC1 | nt | -3.6% | nt | 0.708µM* | nt
